From the supplement of paper PMC8975748
Structures can show the parent of a compound that is named as a salt. ± gives the standard deviation of the averaged measurements.

Assays:
[1] = test system: Saccharomyces cerevisiae BY4741 SeMeCo community; assay: mean cell size (pixel area) (pixels); higher = larger cells; settings: 10 µM; 24 h; SM minimal medium
In short: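 A Saccharomyces cerevisiae BY4741 community carrying four plasmids, each with a fluorescent marker and each complementing one auxotrophy, was exposed for 24 h to drug at a final 10 µM in SM medium in acoustically predosed 384-well plates. The overnight preculture (OD600 = 1.0) was diluted to OD600 = 0.3 before 70 µl was added per well. Cells were then fixed with paraformaldehyde, imaged by automated confocal microscopy and analysed in Harmony to derive mean cell pixel area per well, averaged over 3 replicates. Same SeMeCo high-content imaging drug screen: Selleck FDA-approved drugs at 10 µM, 24 h in SM medium, 384-well plates, 3 replicates.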

[2] = test system: Saccharomyces cerevisiae BY4741 SeMeCo community; assay: z-score of prototroph abundance vs DMSO median; higher = larger share of this subpopulation than in DMSO controls; settings: 10 µM; 24 h; SM minimal medium; subpopulation (auxotrophy): Prototroph
In short: (§1)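 Cells of a Saccharomyces cerevisiae BY4741 community, carrying four plasmids that each restored one auxotrophy and encoded a distinct fluorescent protein, were pre-grown overnight to OD600 1.0 and diluted to 0.3. A 70 µl volume was added to 384-well plates acoustically predosed with library drugs (10 µM final) and grown 24 h in minimal SM medium. After paraformaldehyde fixation, automated confocal microscopy was used, with single-auxotroph fluorescent strains for thresholds and autofluorescence correction. The abundance of each subpopulation was scored as a z-score against the vehicle-well median.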

[3] = test system: Saccharomyces cerevisiae BY4741 SeMeCo community; assay: z-score of subpopulation abundance vs DMSO median, subpopulation auxotrophic for L; higher = larger share of this subpopulation than in DMSO controls; settings: 10 µM; 24 h; SM minimal medium; subpopulation (auxotrophy): L
In short: as §1

[4] = test system: Saccharomyces cerevisiae BY4741 SeMeCo community; assay: z-score of subpopulation abundance vs DMSO median, subpopulation auxotrophic for U; higher = larger share of this subpopulation than in DMSO controls; settings: 10 µM; 24 h; SM minimal medium; subpopulation (auxotrophy): U
In short: as §1

[5] = test system: Saccharomyces cerevisiae BY4741 SeMeCo community; assay: z-score of subpopulation abundance vs DMSO median, subpopulation auxotrophic for LU; higher = larger share of this subpopulation than in DMSO controls; settings: 10 µM; 24 h; SM minimal medium; subpopulation (auxotrophy): LU
In short: as §1

[6] = test system: Saccharomyces cerevisiae BY4741 SeMeCo community; assay: z-score of subpopulation abundance vs DMSO median, subpopulation auxotrophic for LM; higher = larger share of this subpopulation than in DMSO controls; settings: 10 µM; 24 h; SM minimal medium; subpopulation (auxotrophy): LM
In short: as §1

[7] = test system: Saccharomyces cerevisiae BY4741 SeMeCo community; assay: z-score of subpopulation abundance vs DMSO median, subpopulation auxotrophic for HM; higher = larger share of this subpopulation than in DMSO controls; settings: 10 µM; 24 h; SM minimal medium; subpopulation (auxotrophy): HM
In short: as §1

[8] = test system: Saccharomyces cerevisiae BY4741 SeMeCo community; assay: z-score of subpopulation abundance vs DMSO median, subpopulation auxotrophic for UM; higher = larger share of this subpopulation than in DMSO controls; settings: 10 µM; 24 h; SM minimal medium; subpopulation (auxotrophy): UM
In short: as §1

[9] = test system: Saccharomyces cerevisiae BY4741 SeMeCo community; assay: z-score of subpopulation abundance vs DMSO median, subpopulation auxotrophic for HL; higher = larger share of this subpopulation than in DMSO controls; settings: 10 µM; 24 h; SM minimal medium; subpopulation (auxotrophy): HL
In short: as §1

[10] = test system: Saccharomyces cerevisiae BY4741 SeMeCo community; assay: z-score of subpopulation abundance vs DMSO median, subpopulation auxotrophic for HLU; higher = larger share of this subpopulation than in DMSO controls; settings: 10 µM; 24 h; SM minimal medium; subpopulation (auxotrophy): HLU
In short: as §1

[11] = test system: Saccharomyces cerevisiae BY4741 SeMeCo community; assay: z-score of subpopulation abundance vs DMSO median, subpopulation auxotrophic for HLM; higher = larger share of this subpopulation than in DMSO controls; settings: 10 µM; 24 h; SM minimal medium; subpopulation (auxotrophy): HLM
In short: as §1

[12] = test system: Saccharomyces cerevisiae BY4741 SeMeCo community; assay: z-score of subpopulation abundance vs DMSO median, subpopulation auxotrophic for HUM; higher = larger share of this subpopulation than in DMSO controls; settings: 10 µM; 24 h; SM minimal medium; subpopulation (auxotrophy): HUM
In short: as §1

[13] = test system: Saccharomyces cerevisiae BY4741 SeMeCo community; assay: z-score of subpopulation abundance vs DMSO median, subpopulation auxotrophic for LUM; higher = larger share of this subpopulation than in DMSO controls; settings: 10 µM; 24 h; SM minimal medium; subpopulation (auxotrophy): LUM
In short: as §1

[14] = test system: Saccharomyces cerevisiae BY4741 SeMeCo community; assay: z-score of subpopulation abundance vs DMSO median, subpopulation auxotrophic for HLUM; higher = larger share of this subpopulation than in DMSO controls; settings: 10 µM; 24 h; SM minimal medium; subpopulation (auxotrophy): HLUM
In short: as §1

[15] = test system: Saccharomyces cerevisiae BY4741 SeMeCo community; assay: z-score of subpopulation abundance vs DMSO median, subpopulation auxotrophic for H; higher = larger share of this subpopulation than in DMSO controls; settings: 10 µM; 24 h; SM minimal medium; subpopulation (auxotrophy): H
In short: as §1

[16] = test system: Saccharomyces cerevisiae BY4741 SeMeCo community; assay: z-score of subpopulation abundance vs DMSO median, subpopulation auxotrophic for HU; higher = larger share of this subpopulation than in DMSO controls; settings: 10 µM; 24 h; SM minimal medium; subpopulation (auxotrophy): HU
In short: as §1

Structure (SMILES) | mean cell size [1] | z-score of prototroph abundance [2] | z-score of subpopulation abundance [3] | z-score of subpopulation abundance [4] | z-score of subpopulation abundance [5] | z-score of subpopulation abundance [6] | z-score of subpopulation abundance [7] | z-score of subpopulation abundance [8] | z-score of subpopulation abundance [9] | z-score of subpopulation abundance [10] | z-score of subpopulation abundance [11] | z-score of subpopulation abundance [12] | z-score of subpopulation abundance [13] | z-score of subpopulation abundance [14] | z-score of subpopulation abundance [15] | z-score of subpopulation abundance [16]
COc1cccc2c1C(=O)c1c(O)c3c(c(O)c1C2=O)CC(O)(C(=O)CO)CC3OC1CC(N)C(O)C(C)O1 (configuration not stated) [Doxorubicin (Adriamycin) HCl] | 13.68 ± 0.1 | -3.54 | 0.99 | 4.2 | 8.06 | -0.36 | -2.19 | 0.38 | 2.67 | 12.3 | 2.16 | 2.39 | 4.19 | 12.9 | – | –
COc1ccc2[nH]c([S+]([O-])Cc3ncc(C)c(OC)c3C)nc2c1 (configuration not stated) [Omeprazole] | 12.3 ± 0.19 | -0.07 | 1.33 | -1.23 | 0.12 | – | 0.37 | -0.94 | 2.48 | 1.91 | -0.19 | -0.34 | 0.62 | -0.03 | – | –
COc1cc(N)c(Cl)cc1C(=O)NC1CCN(CCCOc2ccc(F)cc2)CC1OC (configuration not stated) [Cisapride] | 12 ± 0.14 | 1.03 | 0.11 | – | -0.54 | -0.7 | -1.22 | -0.35 | -0.95 | 0.37 | -0.82 | -0.94 | -0.18 | -0.17 | -0.08 | –
C=CC[N+]1([C@H]2C[C@H]3[C@@H]4CC[C@H]5C[C@H](O)[C@@H](N6CCOCC6)C[C@]5(C)[C@H]4CC[C@]3(C)[C@H]2OC(C)=O)CCCC1 [Rocuronium Bromide] | – | 0.88 | 0.67 | -0.5 | -0.06 | -0.17 | – | -0.71 | -0.71 | 0 | -0.65 | -1.09 | – | -0.49 | – | -0.39
Nc1ccc(S(=O)(=O)Nc2ccccn2)cc1 [Sulfapyridine] | 12.2 ± 0.13 | 0.95 | -0.23 | -0.03 | -0.25 | -0.18 | -0.46 | -0.75 | -0.68 | -0.45 | -0.9 | -0.97 | -0.73 | -0.89 | -0.9 | –
C#C[C@]1(O)CC[C@H]2[C@@H]3CCC4=CC(=O)CC[C@@H]4[C@H]3CC[C@@]21CC [Levonorgestrel] | – | 0.69 | -0.24 | 0.3 | -0.04 | -0.89 | -0.99 | -0.13 | -0.95 | 0.05 | -0.96 | -0.08 | -0.68 | -0.86 | -0.72 | -0.13
CO/N=C(\C(=O)N[C@@H]1C(=O)N2C(C(=O)O)=C(COC(N)=O)CS[C@H]12)c1ccco1 [Cefuroxime sodium] | 12.47 ± 0.073 | 0.23 | -0.97 | 0.58 | -1.06 | -0.79 | – | 0.13 | -0.76 | -1.34 | -1.17 | -0.92 | -0.31 | -0.98 | -1.01 | -0.93
CC(=O)N1CCN(c2ccc(OCC3COC(Cn4ccnc4)(c4ccc(Cl)cc4Cl)O3)cc2)CC1 (configuration not stated) [Ketoconazole] | 11.9 ± 0.21 | 0.99 | -0.63 | -0.47 | -0.4 | -0.27 | -1.06 | -0.23 | – | -0.27 | -0.67 | 0.03 | -0.27 | – | 0.08 | -0.29
